ADAM17 inh: inhibits human ADAM17. P78536. recombinant ADAM17, EDANS/DABCYL FRET peptide cleavage. inhibition, % at 6.95 µM. 0.83% of 370,000 active. AID 720648;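 active = inhibition above the mean of compounds lying between control limits plus 3 SD, set per campaign, cut at about 8.5% in these data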;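 also: 0% = DMSO-only wells as the low control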
rCAG RNA binder: r(CAG) repeat RNA binding; inhibition, % at 3 µM; 1.3% of 370,000 active; TO-PRO-1 dye displacement fluorescence; AID 651821;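 active = inhibition above the plate cutoff, the mean of all test compounds on that plate plus 3 SD, cut at about 35% in these data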;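 also: 0% = DMSO alone and 100% = 100 µM mitoxantrone as full dye displacement; higher means more dye released from RNA so lower well fluorescence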
DSG3 Ab inh: inhibitors of pemphigus antibody binding to human desmoglein-3; P32926; DSG3-coupled beads, scFv-anti-DSG3-GFP binding, flow cytometry; active compounds read low; 0.48% of 310,000 active; binding (percent of control), % at 10 µM;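 active = binding more than 3 SD below its plate's average and above zero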;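 also: hits lower antibody fragment binding to DSG3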
ADAM10 inh: inhibits human ADAM10 | recombinant ADAM10, EDANS/DABCYL FRET peptide cleavage, 3 h | inhibition, % at 7 µM | 0.62% of 370,000 active | AID 720582;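 active = inhibition above a per-campaign cutoff equal to the mean of compounds falling between control-based bounds plus 3 SD, cut at about 20% in these data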;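 also: 0% = DMSO wells while the 100% control is not disclosed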
MPTP inh: inhibitors of mitochondrial permeability transition pore; 1.4% of 360,000 active; AID 602449; inhibition, % at 10 µM; isolated mouse mitochondria, Ca2+ swelling absorbance, 30 min;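 active = inhibition of 50% or more, scaled per plate between neutral and stimulator controls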;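 also: 0% = DMSO wells given calcium and 100% = 1 mM EGTA wells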
proKLK7 act: proKLK7 (human) activation, primary screen | AID 652039 | purified proKLK7, EDANS-DABCYL substrate fluorescence; 100% is mature enzyme control, 0% vehicle | P49862 | activation, % at 7 µM | 0.9% of 370,000 active;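 active = activation above the mean of all tested compounds plus 3 SD, computed per campaign excluding outliers beyond control limits, cut at about 13% in these data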
rCAG bind conf: r(CAG) RNA repeat binding, confirmation; shares compounds with rCAG RNA binder; inhibition, % at 3 µM; AID 652065; TO-PRO-1 dye displacement fluorescence; 70% of 4,300 active;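 active = inhibition above a per-plate cutoff, the mean inhibition of sample wells plus 3 SD, cut at about 35% in these data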;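 also: loss of TO-PRO-1 fluorescence as compound displaces dye from 1x1 AA loop RNA; 0% = DMSO only wells and 100% = 100 µM mitoxantrone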
dCAG dye counter: counter-screen for rCAG RNA binders: DNA CAG dye complex inhibitors | shares compounds with rCAG RNA binder | d(CAG) DNA oligo TO-PRO-1 dye displacement, fluorescence | inhibition, % at 3 µM | 94% of 4,300 active | AID 652068;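 active = inhibition above its plate's cutoff, the mean test-well inhibition plus 3 SD, cut at about 4.8% in these data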;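 also: 0% = DNA dye mix with DMSO and 100% = 100 µM mitoxantrone; hits displace the dye from DNA and so lower well fluorescence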
Starred values were filed as active, the others as inactive. Rows were chosen to be rich in hits. Some 4.7% of all compounds tested hit in one or more screens of this group.

For Cc1ccc(CSc2nnc(-c3ccccc3)n2Cc2ccco2)cc1 the results were ADAM17 inh 0.1, rCAG RNA binder 1.8, ADAM10 inh 2.1 and proKLK7 act -0.3.
For COCCNc1cc(C)nc2c(-c3ccccc3OC)c(C)nn12 the results were ADAM17 inh -3.3, rCAG RNA binder 1.5, DSG3 Ab inh 101.5, ADAM10 inh -17.6, MPTP inh -0.8 and proKLK7 act 0.2.
CCOc1ccc(N=C(/C(C(=O)C(=O)N2CCOCC2)=C(/O)c2ccccc2)c2ccccc2)cc1 was read as ADAM17 inh -2.7, rCAG RNA binder 6.4, ADAM10 inh -5.7, MPTP inh 1.2 and proKLK7 act -0.3.
Screening O=C(c1ccco1)[C@@H]1[C@@H]2C(=O)N(c3ccc(Br)cc3)C(=O)[C@@H]2C2c3ccccc3C=CN21 (some centres undefined) returned ADAM17 inh 7.1, rCAG RNA binder 38.1*, DSG3 Ab inh 102.1, ADAM10 inh 1.0, MPTP inh -1.6, proKLK7 act -2.4, rCAG bind conf 29.4 and dCAG dye counter 15.6*.
`CS(=O)(=O)N1C[C@]2(c3ccccc3)CC1Cc1ccccc12` gave ADAM17 inh -3.2 and ADAM10 inh -2.1.
O=C(O)c1cccc(S(=O)(=O)Nc2ccc3oc(=O)sc3c2)c1 was read as ADAM17 inh 0.1, rCAG RNA binder 41.6*, DSG3 Ab inh 105.7, ADAM10 inh 1.6, MPTP inh 5.4, proKLK7 act 0.0, rCAG bind conf 6.9 and dCAG dye counter 1.7.
O=C(O)COc1ccc(/C=N/NC(=O)/C(=C/C=C/c2ccccc2)NC(=O)c2ccccc2)cc1 was read as ADAM17 inh 0.1, rCAG RNA binder 53.3*, DSG3 Ab inh 96.6, ADAM10 inh 7.1, MPTP inh -1.0, proKLK7 act 0.2, rCAG bind conf 43.0* and dCAG dye counter 17.1*.
For COc1ccc(OC)c(/C=C/C(=O)NC2=NCCS2)c1 the results were ADAM17 inh -37.0, rCAG RNA binder -0.7, DSG3 Ab inh 99.0, ADAM10 inh -96.5, MPTP inh -0.2 and proKLK7 act 0.6.
CCCOc1ccc(C2C(C(=O)c3cc4ccccc4o3)=C(O)C(=O)N2c2cc(C)on2)cc1OC (centres undefined) was read as ADAM17 inh -1.0, rCAG RNA binder 40.2*, ADAM10 inh 6.9, MPTP inh 30.8, proKLK7 act -1.4, rCAG bind conf 76.3* and dCAG dye counter 42.4*.
`COc1cc(NC(=O)Nc2ccc(Cl)c(Cl)c2)c(C(=O)O)cc1OC` gave ADAM17 inh -24.1, rCAG RNA binder 70.3*, DSG3 Ab inh 101.3, ADAM10 inh -0.8, MPTP inh 3.8, proKLK7 act 0.0, rCAG bind conf 53.5* and dCAG dye counter 15.3*.
`CC(=O)Nc1cccc(NC(=O)Cc2cccs2)c1` gave ADAM17 inh 1.0, rCAG RNA binder 13.7, DSG3 Ab inh 91.3, ADAM10 inh 3.5, MPTP inh 0.7 and proKLK7 act 0.6.
Screening O=C(COC(=O)CNS(=O)(=O)c1c(Cl)cccc1Cl)Nc1ccccc1Sc1ccccc1 returned ADAM17 inh 8.6, rCAG RNA binder 11.9, DSG3 Ab inh 104.8, ADAM10 inh 7.9, MPTP inh 2.6 and proKLK7 act -0.1.
For C=CCNC(=O)c1onc(CSc2cccc3ccccc23)c1C(=O)O the results were ADAM17 inh 0.0, rCAG RNA binder 40.4*, DSG3 Ab inh 97.1, ADAM10 inh 5.5, MPTP inh 1.7, proKLK7 act 0.4, rCAG bind conf 29.1 and dCAG dye counter 5.2*.
`O=S(=O)(Nc1nc2ccccc2nc1Nc1ccc2c(c1)OCCO2)c1cccs1` gave ADAM17 inh -4.9, rCAG RNA binder 90.9*, DSG3 Ab inh 98.0, ADAM10 inh -6.1, MPTP inh 36.7, proKLK7 act 0.5, rCAG bind conf 82.7* and dCAG dye counter 51.1*.

Compound activity as filed in PubChem BioAssay.
